An excerpt weighted towards active compounds, which were near 8% of everything screened.
HT1080-NT tox – qHTS for induction of synthetic lethality in tumor cells producing 2HG: qHTS for the HT-1080-NT fibrosarcoma cell line. HT-1080-NT fibrosarcoma viability, CellTiter-Glo ATP luminescence, 48 h. Potency, µM (series often up to 46.1 µM), most hits filed as cytotoxic. hit rate 1.6% among 360,000. AID 686970, 2013;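 note: NT is the 2HG producing partner of a matched IDH1 knockdown line; nearly all actives have a fitted effect of over 55% in size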
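Compounds were tested in concentration-response format on HT-1080-NT cells for 48 hours at 37 degrees C. Cell viability came from CellTiter-Glo luminescence; curves were classified by r2, response magnitude and activity.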
MCF10A rereplic – A quantitative high throughput screen for small molecules that induce DNA re-replication in MCF 10a normal breast cells | AID 624296, 2012 | hit rate 2.9% among 350,000 | MCF 10A DNA re-replication, Hoechst nuclear intensity, 48 h | Potency, µM (titrated, usually from 46.1 µM), usual class: activators; note: nearly all actives have a fitted effect of over 50% in size
KB-V1 MDR tox – qHTS assay for MDR1-selective chemotherapeutics: Primary screen using the drug-selected MDR subline cells KB-V1; KB-V1 MDR cells viability, CellTiter-Glo, 72 h; Potency, µM (top dose mostly 46.1 µM), actives largely listed as cytotoxic; hit rate 3.4% among 400,000; AID 1347076, 2019; note: nearly all actives have a fitted effect of over 60% in size
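Readout: CellTiter-Glo luminescence, 10 min after addition. Cells: KB-V1 MDR subline, 72 h at 37 degrees C with compound. Analysis: corrected, normalized data fitted to concentration-effect curves.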
HT1080 IDH1KD tx – qHTS for induction of synthetic lethality in tumor cells producing 2HG: qHTS for the HT-1080-IDH1KD cell line | HT-1080 IDH1 knockdown viability, ATP luminescence, 48 h | Potency, µM (titrated, usually from 46.1 µM), usual class: cytotoxic | hit rate 2% among 360,000
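CellTiter-Glo luminescence after 48 h compound exposure at 37 degrees C of IDH1-knockdown HT-1080 cells in 5% FBS RPMI. %Activity scaled between DMSO wells and cell-free media wells, with curves fitted and assigned curve classes.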
SW480 rereplic – A quantitative high throughput screen for small molecules that induce DNA re-replication in SW480 colon adenocarcinoma cells. AID 624297, 2012. SW480 DNA re-replication, Hoechst DNA content imaging, 48 h. Potency, µM (titrated, usually from 46.1 µM), hits mostly activators. hit rate 1.8% among 340,000; note: nearly all actives have a fitted effect of over 55% in size
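Image-based DNA-content assay: after two days of treatment, nuclei were labelled with the DNA dye Hoechst and imaged, and hits were compounds raising the count of nuclei showing high fluorescence intensity.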
KB-3-1 cytotox – qHTS assay for MDR1-selective chemotherapeutics: Primary screen using the parental adenocarcinoma cell KB-3-1 | Potency, µM (series often up to 46.1 µM), actives largely listed as cytotoxic | hit rate 1.4% among 400,000 | AID 1347075, 2019 | KB-3-1 viability, CellTiter-Glo ATP luminescence, 72 h; note: nearly all actives have a fitted effect of over 60% in size
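Cytotoxicity in the drug-sensitive parental line KB-3-1 was scored as loss of CellTiter-Glo luminescence following 72 h incubation with compound. Values come from curve fitting of normalized concentration-response data.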
Of the large screens only hits and unclear results are named; the others gave an inactive call. Calls come from the whole dose curve; as a rule, active = well fitted curve in the direction sought with a large enough effect; inconclusive = small, poorly fitted or top-dose-only effect, or another doubt; inactive = no such curve, though single readings can be large; an effect the other way counts as inactive or inconclusive.

COc1ccc(/C=C/C(=O)NCc2cccnc2)cc1	none
CCC(=O)N1CCc2cc(S(=O)(=O)NC(C(=O)NCCc3ccc(Cl)cc3)C(C)C)ccc21 (stereo not drawn)	none (no result: HT1080-NT tox, MCF10A rereplic, HT1080 IDH1KD tx, SW480 rereplic)
CCCn1c(=N)c(S(=O)(=O)c2ccc(F)cc2)cc2c(=O)n3cccc(C)c3nc21	MCF10A rereplic 5.2µM, SW480 rereplic inconclusive
CCNC(=S)N/N=C1\C(=O)c2cccc3cccc1c23	MCF10A rereplic 20.6µM
Cc1cccn2c(=O)c3cc(C(=O)NC4CCCCCC4)sc3nc12	MCF10A rereplic inconclusive
CC1CCCCN1C(=O)C1CCN(c2nc(-c3ccccc3)nc3c2CCC3)CC1 (stereo not drawn)	MCF10A rereplic inconclusive, KB-3-1 cytotox 20.6µM
COc1ccc(N2CCN(C(=S)Nc3cc(C)ccn3)CC2)cc1	none (no result: HT1080-NT tox, MCF10A rereplic, HT1080 IDH1KD tx, SW480 rereplic)
CCC(=O)c1ccccc1OCCSc1nc(C)cc(=O)[nH]1	KB-V1 MDR tox 14.6µM
CCOc1ccc(N(CC(=O)Nc2ccccc2C)S(=O)(=O)c2c(C)noc2C)cc1	HT1080-NT tox 4.61µM, MCF10A rereplic 2.59µM, KB-V1 MDR tox inconclusive, HT1080 IDH1KD tx 3.66µM, SW480 rereplic 3.26µM, KB-3-1 cytotox 5.8µM
COc1cc(-c2cccc([C@H]3[C@@H]4C=CC[C@@H](C)[C@@H]4C(=O)N3Cc3ccccc3)c2)cc(OC)c1OC	HT1080-NT tox inconclusive, MCF10A rereplic 7.31µM, HT1080 IDH1KD tx inconclusive
S=C(c1cn(CCOc2cccc3ccccc23)c2ccccc12)N1CCCC1	MCF10A rereplic inconclusive, KB-V1 MDR tox inconclusive, SW480 rereplic inconclusive, KB-3-1 cytotox 18µM
COc1cccc(C2=CC(=O)CC(C)(C)C2)n1	KB-V1 MDR tox inconclusive
O=C(NCCC1CCCCN1S(=O)(=O)c1ccccc1)C(=O)Nc1ccccc1F (stereo not drawn)	none
COCCNc1nc(NCc2ccccc2OC)c2sccc2n1	HT1080-NT tox inconclusive, KB-V1 MDR tox inconclusive, HT1080 IDH1KD tx inconclusive (no result: MCF10A rereplic, SW480 rereplic)
CCOC(=O)C(=CNc1cc(Cl)c(-c2ccco2)c(Cl)c1)C(=O)OCC	HT1080-NT tox inconclusive, MCF10A rereplic 16µM
COCCCNC(=O)C1CCCN(S(C)(=O)=O)C1 (stereo not drawn)	KB-3-1 cytotox inconclusive
O=C(Nc1ccc(-n2nncc2-c2ccco2)cc1)c1ccc(F)cc1	KB-V1 MDR tox 16.4µM, SW480 rereplic inconclusive
COc1ccc(CCNC2=C(Cl)C(=O)N(CCc3ccc(OC)c(OC)c3)C2=O)cc1OC	KB-V1 MDR tox 20.6µM, KB-3-1 cytotox inconclusive
COc1ccc(C2c3c(n(C)c4ccccc34)C(=O)N2CC(=O)Nc2ccc(C)c(Cl)c2)cc1 (stereo not drawn)	none (no result: HT1080-NT tox, MCF10A rereplic, HT1080 IDH1KD tx, SW480 rereplic)
CC(=O)c1ccc(OCC(=O)Nc2ccccc2C(=O)NC2CC2)cc1	none
CC(C)(C)c1cccc(S(=O)(=O)N2CCN(c3nc(-c4cccs4)nc4ccccc34)CC2)c1	none (no result: MCF10A rereplic, KB-V1 MDR tox, SW480 rereplic, KB-3-1 cytotox)
COC(=O)c1cnn(-c2nc(OC)cc(OC)n2)c1C	KB-V1 MDR tox 16.4µM
COc1ccc2cc1Oc1ccc(cc1)C[C@H]1c3c(cc(OC)c4c3Oc3c(ccc5c3[C@H](C2)N(C)CC5)O4)CCN1C	MCF10A rereplic inconclusive, KB-V1 MDR tox inconclusive, SW480 rereplic inconclusive
C/C(=N\NC(=O)C1(C)CC1(Br)Br)c1ccc(NC(=O)C2CCC2)cc1 (stereo not drawn)	HT1080-NT tox inconclusive, MCF10A rereplic inconclusive, KB-V1 MDR tox inconclusive, HT1080 IDH1KD tx inconclusive, KB-3-1 cytotox 20.6µM
O=C(Cc1ccc(Cl)cc1)Nc1nnc2n1CCS2	none (no result: HT1080-NT tox, MCF10A rereplic, HT1080 IDH1KD tx, SW480 rereplic)
O=c1c2cccc3c2c(nn1CN1CCOCC1)-c1ccccc1-3	MCF10A rereplic inconclusive, KB-V1 MDR tox 1.64µM, HT1080 IDH1KD tx inconclusive, KB-3-1 cytotox 4.11µM

From PubChem
